Records with an inconclusive call do not appear. Active and inactive are the calls of the source. The call rests on the fitted dose curve; in most records, active means well fitted curve in the direction sought with a large enough effect; inconclusive means small, poorly fitted or top-dose-only effect, or another doubt; inactive means no such curve, though single readings can be large; an effect the other way counts as inactive or inconclusive.
What was measured:
[1] = MultiTox-Fluor Cytotoxicity Assay - LYMP1-001 - Live Cells (AID 947)
[2] = Cell Viability - LYMP1-002 - Assay at 16 hr (AID 948)
How it was run: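 ATP luminescence (CellTiter-Glo) was measured after 16 hr compound exposure at 37 C of 2500 lymphoblastoid LYMP1-002 cells per well. Concentration-response curves were fitted with the Hill equation to give AC50.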

[3] = MultiTox-Fluor Cytotoxicity Assay - LYMP1-002 - Live Cells (AID 955);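 further: cells exposed to compound for 16 hours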
How it was run: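 After 16 h compound exposure at 37 C, live LYMP1-002 lymphoblastoid cells (2500/well) were quantified by cleavage of cell-permeant GF-AFC substrate, read at 405/510 nm after 60 min. Concentration-response fitted with Hill equation for AC50.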

[4] = MultiTox-Fluor Cytotoxicity Assay - LYMP1-002 - Dead Cells (AID 960); further: nearly all actives have a fitted effect of over 60% in size
How it was run: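 Dead-cell fluorescence (Ex/Em 485/520) after 16 h compound exposure at 37 C of LYMP1-002 lymphoblastoid cells in complete medium; AC50 by Hill equation, with data scaled between DMSO and 15 uM tetraoctylammonium bromide.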

[5] = MultiTox-Fluor Cytotoxicity Assay - LYMP1-003 - Dead Cells (AID 961); further: nearly all actives have a fitted effect of over 70% in size
How it was run: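 Dead-cell protease release, detected as bis-AAF-R110 fluorescence at 485/520 nm, was measured in LYMP1-003 cells after 16 h compound treatment at 37 C. AC50 values came from Hill-modeled qHTS curves normalized to DMSO (0%) and 15 uM tetraoctylammonium bromide (100%).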

[6] = MultiTox-Fluor Cytotoxicity Assay - LYMP1-003 - Live Cells (AID 962);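 further: cells exposed to compound for 16 hours at 37 °C; cytotoxic hits lower the live-cell protease signal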
How it was run: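 Live-cell protease activity (GF-AFC substrate, 405/510 nm, 60 min at room temperature) after 16 h, 37 C compound exposure of human lymphoblastoid LYMP1-003 cells; concentration-response fitted to the Hill equation for AC50.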

[7] = Cell Viability - LYMP1-003 - Assay at 24 hr (AID 963)
How it was run: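 Concentration-response qHTS: ATP loss measured by CellTiter-Glo luminescence after 24 h compound exposure at 37 C. Cells were LYMP1-003 human lymphoblastoid, 2500 per well. AC50 derived via standard Hill equation modeling.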

[8] = Cell Viability - LYMP1-003 - Assay at 40 hr (AID 964); further: series mostly up to about 92 µM; nearly all actives have a fitted effect of over 60% in size
How it was run: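 Viability is taken as cellular ATP, read by CellTiter-Glo luminescence after 40 h of compound exposure at 37 C. Cells: human lymphoblastoid line LYMP1-003 at 2500/well; AC50 values derived by Hill-equation fitting of concentration-response data.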

[9] = Cell Viability - LYMP2-003 (AID 965);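 further: cells exposed to compounds for 24 h before reading; nearly all actives have a fitted effect of over 50% in size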
How it was run: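 CellTiter-Glo luminescence quantified ATP loss after 24 h compound treatment of LYMP2-003 lymphoblastoid cells at 37 C. Titration series were fitted with the standard Hill equation to give AC50.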

[10] = Cell Viability - LYMP2-004 (AID 966); further: nearly all actives have a fitted effect of over 65% in size
How it was run: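 AC50 values come from Hill modelling of concentration-dependent loss of intracellular ATP, measured by CellTiter-Glo luminescence. Human LYMP2-004 lymphoblastoid cells (2500/well) were exposed to compound for 24 h at 37 C.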

[11] = Cell Viability - LYMP2-005 (AID 967); further: series mostly up to about 92 µM
How it was run: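 LYMP2-005 human lymphoblastoid cells (2500/well) were treated with compounds for 24 h at 37 C. Intracellular ATP was then measured by CellTiter-Glo luminescence after 30 min at room temperature. AC50 values came from Hill-equation fits of qHTS concentration-response data.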

[12] = Cell Viability - LYMP2-011 (AID 969); further: nearly all actives have a fitted effect of over 60% in size
How it was run: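 Cytotoxicity qHTS with ATP content as read-out: lymphoblastoid cells (2500/well) exposed to compound for 24 h at 37 C, then luciferase luminescence measured. Concentration-response data fitted with the standard Hill equation to give AC50.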

[13] = Cell Viability - LYMP2-013 (AID 970); further: series mostly up to about 92 µM; nearly all actives have a fitted effect of over 55% in size
How it was run: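 qHTS cytotoxicity: ATP-dependent luminescence (CellTiter-Glo, 30 min room temperature) read after 24 h compound exposure at 37 C of 2500 LYMP2-013 lymphoblastoid cells per well. Concentration-response fitted with Hill equation to give AC50.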

[14] = Cell Viability - LYMP2-015 (AID 971); further: nearly all actives have a fitted effect of over 55% in size
How it was run: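 Cytotoxicity readout: decrease in intracellular ATP (CellTiter-Glo luminescence) in 2500 LYMP2-015 lymphoblastoid cells/well after 24 h compound exposure at 37 C. Concentration-response data fitted with the standard Hill equation to give AC50.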

[15] = Cell Viability - LYMP2-017 (AID 972); further: series mostly up to about 92 µM; nearly all actives have a fitted effect of over 55% in size
How it was run: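 CellTiter-Glo luminescence (cellular ATP, 30 min RT) measured cytotoxicity after 24 hr compound treatment at 37 C. Cells were a human lymphoblastoid line, LYMP2-017, plated at 2500/well and incubated 5 hr first; concentration-response fitted with Hill equation for AC50.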

[16] = Cell Viability - LYMP2-019 (AID 973); further: nearly all actives have a fitted effect of over 55% in size
How it was run: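 AC50 values come from Hill-equation fits of luminescent intracellular ATP (CellTiter-Glo, 30 min, room temperature) following 24 h compound exposure at 37 C. Cells: LYMP2-019 lymphoblastoid line, 2500 per well, in complete culture medium.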

[17] = Cell Viability - LYMP2-021 (AID 974); further: nearly all actives have a fitted effect of over 55% in size
How it was run: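 AC50 values come from Hill-equation fits to CellTiter-Glo luminescence (ATP content), read after 24 hour compound exposure at 37 C of 2500 LYMP2-021 lymphoblastoid cells/well; tetraoctylammonium bromide as positive control.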

[18] = Cell Viability - LYMP2-023 (AID 975)
How it was run: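 Intracellular ATP, read by CellTiter-Glo luminescence, reports viability after 24 hr compound exposure at 37 C. 2500 lymphoblastoid cells/well (LYMP2-023) seeded 5 hr beforehand; Hill fits give AC50; positive control tetraoctylammonium bromide.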

[19] = Cell Viability - LYMP2-025 (AID 976); further: series mostly up to about 92 µM
How it was run: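 Cytotoxicity read as loss of intracellular ATP (luciferase luminescence) after 24 h compound treatment at 37 C. Uses LYMP2-025 lymphoblastoid cells in 1536-well format; Hill-equation modelling gives AC50; tetraoctylammonium bromide as positive control.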

[20] = Cell Viability - LYMP2-002 (AID 977); further: series mostly up to about 92 µM
How it was run: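 Human lymphoblastoid cells (2500/well) in complete medium were preincubated 5 hr at 37 C, then exposed to compounds for 24 hr at 37 C. Intracellular ATP was read by CellTiter-Glo luminescence; AC50 came from Hill-equation concentration-response fits.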

[21] = Cell Viability - LYMP2-006 (AID 978); further: series mostly up to about 92 µM; nearly all actives have a fitted effect of over 60% in size
How it was run: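 Potency values are Hill-fit AC50s for decreases in intracellular ATP (CellTiter-Glo luminescence). LYMP2-006 lymphoblastoid cells, 2500 per well, were exposed to compound in complete culture medium for 24 hr at 37 C.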

[22] = Cell Viability - LYMP2-007 (AID 979)
How it was run: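 AC50 values come from Hill-equation fits of luminescent intracellular ATP (CellTiter-Glo, 30 min, room temperature) following 24 h compound exposure at 37 C. Cells: LYMP2-007 lymphoblastoid line, 2500 per well, in complete culture medium.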

[23] = Cell Viability - LYMP2-010 (AID 981); further: nearly all actives have a fitted effect of over 55% in size
How it was run: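 CellTiter-Glo ATP luminescence measured cytotoxicity after 24 h compound exposure at 37 C. LYMP2-010 cells were seeded at 2500/well, with tetraoctylammonium bromide as control; concentration-response curves gave AC50 values by the Hill equation.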

[24] = Cell Viability - LYMP2-012 (AID 982)

Measured: Potency

Oc1c(Cl)c(Cl)c(Cl)c(Cl)c1Cl
inactive: [1] | [2] | [3] | [4] | [5] | [6] | [7] | [8] | [9] | [10] | [11] | [12] | [13] | [14] | [15] | [16] | [17] | [18] | [19] | [20] | [21] | [22] | [23] | [24]
